miR-122 sensor: blocks miR-122 activity in Huh7 sensor cells. Huh7 miR-122 Renilla luciferase sensor, 48 h; neutral wells = 0, positive control = 100. activation (reporter increase), % at 12.5 µM. 340,000 tested, 0.3% active. AID 602342;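 active means mean replicate activation score at least 90 and every replicate individually at or above 90; inconclusive means only one of the two criteria met; inactive means neither criterion met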;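 further: higher luciferase means less miR-122 activity so hits act as miR-122 inhibitors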
PvdQ acylase: P. aeruginosa PvdQ acylase inhibition; AID 488965; 340,000 tested, 0.063% active; inhibition, % at 10 µM; purified PvdQ acylase, fluorescence plate reader; in the data active means inhibition above about 30%, passing the limit was not always enough; inconclusive means no clear call, values can overlap the other calls;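 further: 0% = vehicle neutral wells and 100% = reference inhibitor wells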
PGC1a acetyl inh: lowers PGC1a acetylation signal in U2OS cells | AlphaScreen anti-acetyl-lysine; with virally co-expressed GCN5 acetyltransferase | inhibition, % at 15.6 µM | 350,000 tested, 0.17% active | AID 651687;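 active means every replicate shows inhibition of at least 40%; inconclusive means mean inhibition at least 40% but some replicate below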;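 further: 0% = neutral control wells and 100% = positive control wells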
DENV2 CPE: DENV2-induced cell death inhibition; DENV2-infected cells, cytopathic effect rescue, plate reader; CPE inhibition, % at 9.99 µM; 350,000 tested, 1.7% active; AID 651640; in the data active means CPE inhibition above about 20%, passing the limit was not always enough; inconclusive means no clear call, values can overlap the other calls; tested in BHK-21 cells;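 further: 0% = median of neutral control wells and 100% = median of positive control wells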
C2C12 statin: protects C2C12 myotubes from simvastatin toxicity; rescue of ATP level, % at 7.49 µM; 330,000 tested, 0.78% active; AID 602340; ATP luminescence, 48 h; scaled: DMSO 0, geranylgeraniol control 100;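 active means mean ATP rescue above about 67%, or every replicate alone reaching that limit, limit read from the data, passing the limit was not always enough; inconclusive means no clear call, values can overlap the other calls; inactive means mean under the limit and some replicate under it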;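 further: myotubes were challenged with 10 µM simvastatin during compound exposure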
miR-27b qPCR: alters miR-27b levels in Huh7 cells, selectivity for miR-122 inhibitors; shares compounds with miR-122 sensor; Huh7 miR-27b levels, qRT-PCR, 48 h; relative miR-27b level (unnormalised ratio), ratio at 35 µM; 35 tested, under 10 active;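 active means compounds lowering miR-27b whose fitted half-maximal dose is at most twice their top tested dose; inconclusive means flat curve with moderate drop, or poor fit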
COX5a expr inh: inhibitors of PGC-1a target COX5a expression in C2C12 myotubes | shares compounds with PGC1a acetyl inh | C2C12 myotubes PGC-1a adenovirus, COX5a qPCR | maximal activity, % | 45 tested, under 10 active;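 active means fitted dose curve reaching 40% activity at or below the highest valid dose tested; inconclusive means flat fit between 30% and 70%, or an unusable fit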
AID743468: change in PGC-1a target gene PDK4 expression, dose response, C2C12 myotubes, RT-qPCR, cherry-pick. shares compounds with PGC1a acetyl inh. PGC-1a adenovirus, PDK4 mRNA qPCR. PDK4 expression increase, % at 19.5 µM. 45 tested, under 10 active;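 active means fitted curve reaching a 40% PDK4 expression rise at or below the top valid tested dose; inconclusive means no clear call, values can overlap the other calls; inactive means the rest, including shifts the wrong way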
* marks the source's active call; other numbers are inactive results; ? = inconclusive; · = no result given; ! = a repeat was not active; [ ] = another dose, or the depositor's remark. Rows were chosen to be rich in hits. Some 2.2% of all compounds tested hit in one or more screens of this group.

SMILES	miR-122 sensor	PvdQ acylase	PGC1a acetyl inh	DENV2 CPE	C2C12 statin	COX5a expr inh	AID743468	others
COc1cccc(N2CCN(C(=O)c3oc4ccccc4c3NC(=O)CCc3cc(OC)no3)CC2)c1	?	-1.6	-6.9	1.1	-2.1	·	·	miR-27b qPCR=0.64
C#CCN(C[C@@H]1[C@@H](OC(=O)NCCCCCC)[C@@H](OC(=O)NCCCCCC)Cn2c(=O)ccc(=O)n21)S(=O)(=O)c1ccc(C)cc1	-21.5	·	92.0*	-3.6	-58.7	-39.0	88.0*
CCOc1cc(C)c(S(=O)(=O)NC2CCCCC2)cc1C	197.8*	-30.2	-10.0	·	·	·	·	miR-27b qPCR=0.913
CCN(C[C@H]1N[C@@](CC)(C(=O)OC)[C@H]2C(=O)N(C)C(=O)[C@@H]12)S(=O)(=O)c1ccc(-c2ccccc2)cc1	·	11.5	·	-5.2	-8.3	·	·
CO[C@H]1CN(C)C(=O)c2ccc(NC(=O)C3CCC3)cc2OC[C@@H](C)N(CC2CCCCC2)C[C@@H]1C	·	·	-20.6	-1.9	3.9	·	·
O=S(=O)(Nc1cccc2[nH]ncc12)c1ccc(F)c2ncccc12	·	·	·	·	·	·	·	miR-27b qPCR=0.886
Cc1ccc(NS(=O)(=O)c2cc(C(=O)NCc3ccccn3)ccc2Cl)cc1C	101.2*	-6.1	-3.5	·	9.3	·	·	miR-27b qPCR=0.973
O=C(Cc1cccnc1)N1CC(=O)N2[C@H](C1)[C@H](c1ccc(/C=C/c3ccccc3)cc1)[C@@H]2CO	·	·	4.2	1.4	·	·	·
N#Cc1c(N)n(-c2ccccc2)c(=O)c2cc([N+](=O)[O-])ccc12	-2.3	-6.2	10.4	-4.6	-7.1	·	·
CCCCNS(=O)(=O)c1ccc2nc(-c3cccnc3)cc(C(=O)NC(C)CC)c2c1 (stereo not given)	?	-4.1	14.1	-2.5	-2.9	·	·	miR-27b qPCR=0.566
N#Cc1cc(Oc2cccc3cccnc23)c(-n2nnc3ccccc32)cc1C#N	-0.3	-6.2	-138.7	2.0	·	-36.8	-50.3
C[C@@H]1CCCCO[C@H](CN(C)C(=O)c2ccccc2)[C@H](C)CN([C@H](C)CO)C(=O)c2cc(NS(=O)(=O)c3cccs3)ccc2O1	-1.0[16.7 µM]	·	·	1.0	42.5	·	·
CCN1CCN(Cc2ccc(NC(=O)c3ccc(C)c(NC(=O)c4c[nH]c5cc(C(F)(F)F)ccc5c4=O)c3)cc2C(F)(F)F)CC1	-32.8	-9.5	77.9*!	2.5	-64.7	-30.1	-25.1
C[C@H]1CCCCO[C@H](CN(C)CC2CCCCC2)[C@@H](C)CN([C@@H](C)CO)C(=O)c2cc(NC(=O)CCC(F)(F)F)ccc2O1	9.1[16.7 µM]	·	5.1	0.4	·	·	·
CO[C@H]1CN(C)C(=O)c2cc(NC(=O)c3ccccc3F)ccc2OC[C@H](C)N(C(C)=O)C[C@@H]1C	·	·	5.0	-1.5	-9.7	·	·
COCC#Cc1cnc2c(c1)C(=O)N([C@H](C)CO)C[C@H](C)[C@H](CN(C)C(C)=O)O2	2.0[16.7 µM]	·	3.5	5.6	-3.0	·	·
COCCSc1ccccc1C(=O)Nc1cc(C)on1	1.6	-6.6	?	-3.6	10.5	-23.2	2.8
COC(=O)c1[nH]c2ccc(C)cc2c1NC(=O)CN1CCN(c2ccccc2)CC1	·	-3.9	·	·	·	·	·
COc1ccc(Br)cc1C(=O)Nc1cccc2ncccc12	·	-16.1	·	-3.4	·	·	·
Cc1ccc(S(=O)(=O)N(C)C[C@@H]2Oc3cc(C#Cc4ccncc4)ccc3S(=O)(=O)N([C@H](C)CO)C[C@H]2C)cc1	14.6[16.7 µM]	·	?	-1.9	-26.2	-49.2	-22.8
N#Cc1cc(O)c(-n2nnc3ccccc32)cc1C#N	25.3	-13.4	-6.5	0.5	-4.5	·	·
Cc1ccc(Cn2ncc(Cl)c(Cl)c2=O)cc1	5.9	-4.3	-111.8	2.1	·	-35.3	11.8
CC1CCCCN1C(=O)c1cc2nc(-c3ccccc3)cc(-c3ccccc3)n2n1 (stereo not given)	120.8*	-22.4	-6.9	·	-2.3	·	·	miR-27b qPCR=0.901
Cc1ccc(S(=O)(=O)N(C)C[C@@H]2Oc3cc(C#Cc4ccncc4)ccc3S(=O)(=O)N([C@@H](C)CO)C[C@H]2C)cc1	-18.4[16.7 µM]	·	59.6*	4.4	-13.3	-25.5	-23.1
O=C(c1ccc2c(c1)OCO2)N1CCCCN2[C@H](C1)[C@@H](c1ccc(-c3ccccc3)cc1)[C@@H]2CO	9.3[16.7 µM]	·	-5.6	13.4	·	·	·
SMILES	miR-122 sensor	PvdQ acylase	PGC1a acetyl inh	DENV2 CPE	C2C12 statin	COX5a expr inh	AID743468	others
CCN(CC(=O)NCc1ccc(Cl)cc1)C(=O)CSCC(=O)Nc1ccc(C)cc1	·	4.3	-83.0	-5.3	8.7	-23.5	-10.0
COCC(=O)Nc1ccc2c(c1)C(=O)N(C)C[C@H](OC)[C@H](C)CN(C(=O)C1CCCC1)[C@@H](C)CO2	-16.3[16.7 µM]	·	-9.9	-1.4	-8.8	·	·
Cc1ccccc1-n1nnnc1Sc1nnnn1-c1ccccc1	-13.0	-6.2	?	·	-8.7	-38.4	-44.3
O=C(C1CCCCC1)N1CC[C@@H]2[C@H](CO)Nc3ccc(Br)cc3[C@@H]21	8.5[16.7 µM]	·	7.9	?	13.4	·	·
COc1ccc(C(=O)Nc2cccc(NC(=O)c3ccc(OC)c(OC)c3)n2)cc1OC	-9.6	-11.1	61.2*	2.6	1.0	-31.9	43.9*
OC(c1cc(C(F)(F)F)nc2c(C(F)(F)F)cccc12)C1CCCCN1 (stereo not given)	-10.1	4.0	-78.1	9.6	-7.9	-26.9	-11.4
CCc1ccccc1NC(=O)C(CC)Sc1nc2cc3c(cc2c(=O)n1Cc1ccco1)OCO3 (stereo not given)	11.1	11.2	·	·	45.3	·	·
Cc1cc(C)c(S(=O)(=O)NC2CC3CCC2C3)c(C)c1 (stereo not given)	124.7*	-15.8	-4.2	-0.9	2.1	·	·	miR-27b qPCR=0.474
COc1ccccc1C#Cc1ccc([C@H]2[C@H](C#N)N(C(=O)C3CCCC3)[C@H]2CO)cc1	·	·	64.9*	10.3	·	-32.7	2.7
Cc1ccc(S(=O)(=O)N[C@H]2CC[C@@H](CC(=O)N3CCN(c4ccccc4)CC3)O[C@@H]2CO)cc1	·	·	3.5	8.4	-2.9	·	·
COCC(=O)NC[C@@H]1N[C@@H](CO)[C@H]1c1ccc(-c2ccccc2F)cc1	25.0[16.7 µM]	·	-7.1	-3.9	-6.5	·	·
Cc1ccccc1S(=O)(=O)N1C[C@@H](O)COC[C@H]2O[C@H](CC(=O)NCCc3ccccc3)CC[C@@H]21	-5.9[16.7 µM]	·	-0.2	0.2	-2.3	·	·
C[C@@H]1CN([C@@H](C)CO)C(=O)c2cc(-c3ccccc3)cnc2O[C@@H]1CN(C)Cc1cccnc1	-7.0[16.7 µM]	·	6.3	1.9	-15.7	·	·

High-throughput results as filed in PubChem.
